Data: PubChem BioAssay (EPA / NIEHS)
Several values for one entry are separate records, joined by “and”; a condition that tells them apart may be missing. Equal values may be shown once. Some structures have more than one record in an assay (separate samples or runs), and their calls can disagree. Activity calls are given as the source filed them. The calls were made as follows: active = hit-call score of the fitted dose curve at least 0.9, where 1 is the maximum; inactive = score below 0.9.

Columns and labels:
[1] = read-out: Tissue plasminogen activator (tPA), PLAT (gene 5327); test: BSK_BE3C_tPA: BioMAP Diversity Plus: BE3C Assay for Tissue plasminogen activator (tPA) Biomarker Activity (AID 2283041); settings: primary human bronchial epithelial cells; actives raise or lower the signal
Outline: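 Primary human lung bronchial epithelial cultures receive test chemical; after 24 h, tPA is quantified by ELISA, and gain or loss of signal is fitted bidirectionally relative to DMSO baseline.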

[2] = read-out: Interleukin-8 (IL8), CXCL8 (gene 3576); test: BSK_CASM3C_IL8: BioMAP Diversity Plus: CASM3C Assay for Interleukin-8 (IL8) Biomarker Activity (AID 2283042); settings: primary human coronary artery smooth muscle cells; actives raise or lower the signal;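 also: IL-8 protein level quantified by ELISA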
[3] = read-out: Human Leukocyte Antigen - DR isotype (HLADR), HLA-DRA (gene 3122); test: BSK_CASM3C_HLADR: BioMAP Diversity Plus: CASM3C Assay for Human Leukocyte Antigen - DR isotype (HLADR) Biomarker Activity (AID 2283043); settings: primary human coronary artery smooth muscle cells; actives raise or lower the signal;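 also: cell-surface HLA-DR protein level quantified by ELISA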
[4] = read-out: Macrophage colony-stimulating factor (MCSF), CSF1 (gene 1435); test: BSK_CASM3C_MCSF: BioMAP Diversity Plus: CASM3C Assay for Macrophage colony-stimulating factor (MCSF) Biomarker Activity (AID 2283044); settings: primary human coronary artery smooth muscle cells; actives raise or lower the signal;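 also: M-CSF protein amount quantified by ELISA after 24 h exposure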
[5] = read-out: Low-density lipoprotein receptor (LDLR), LDLR (gene 3949); test: BSK_CASM3C_LDLR: BioMAP Diversity Plus: CASM3C Assay for Low-density lipoprotein receptor (LDLR) Biomarker Activity (AID 2283045); settings: primary human coronary artery smooth muscle cells; actives raise or lower the signal;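 also: LDLR protein level on the cell surface quantified by ELISA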
[6] = read-out: Monocyte Chemoattractant Protein-1 (MCP1), CCL2 (gene 6347); test: BSK_CASM3C_MCP1: BioMAP Diversity Plus: CASM3C Assay for Monocyte Chemoattractant Protein-1 (MCP1) Biomarker Activity (AID 2283046); settings: primary human coronary artery smooth muscle cells; actives raise or lower the signal;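 also: MCP-1 level quantified by ELISA 24 h after dosing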
[7] = BSK_CASM3C_Proliferation: Cell Proliferation Assessment in the BioMAP Diversity Plus: CASM3C Assay (AID 2283047); settings: primary human coronary artery smooth muscle cells;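 also: sulforhodamine B total protein stain as relative cell number at 560 nm; sub-confluent cells exposed 48 h before staining; fitted both ways against DMSO so gain or loss of cell number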
[8] = read-out: Monokine induced gamma interferon (MIG), CXCL9 (gene 4283); test: BSK_CASM3C_MIG: BioMAP Diversity Plus: CASM3C Assay for Monokine induced gamma interferon (MIG) Biomarker Activity (AID 2283048); settings: primary human coronary artery smooth muscle cells; actives raise or lower the signal;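 also: MIG protein level measured by ELISA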
[9] = read-out: serum amyloid A (SAA), SAA1 (gene 6288); test: BSK_CASM3C_SAA: BioMAP Diversity Plus: CASM3C Assay for serum amyloid A (SAA) Biomarker Activity (AID 2283049); settings: primary human coronary artery smooth muscle cells; actives raise or lower the signal;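 also: SAA protein level quantified by ELISA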
[10] = BSK_CASM3C_SRB: Viability Assessment in the BioMAP Diversity Plus: CASM3C Assay (AID 2283050); settings: primary human coronary artery smooth muscle cells;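 also: total protein by SRB staining as cytotoxicity measure in parallel cultures; cells exposed to compound for 24 h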
[11] = read-out: Thrombomodulin, THBD (gene 7056); test: BSK_CASM3C_Thrombomodulin: BioMAP Diversity Plus: CASM3C Assay for Thrombomodulin Biomarker Activity (AID 2283051); settings: primary human coronary artery smooth muscle cells; actives raise or lower the signal;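 also: thrombomodulin protein level measured by ELISA 24 h after dosing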
[12] = read-out: Tissue Factor, F3 (gene 2152); test: BSK_CASM3C_TissueFactor: BioMAP Diversity Plus: CASM3C Assay for Tissue Factor Biomarker Activity (AID 2283052); settings: primary human coronary artery smooth muscle cells; actives raise or lower the signal;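 also: cell surface tissue factor protein level read by ELISA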
[13] = read-out: Interferon-gamma inducible Protein 10 (IP10), CXCL10 (gene 3627); test: BSK_hDFCGF_IP10: BioMAP Diversity Plus: hDFCGF Assay for Interferon-gamma inducible Protein 10 (IP10) Biomarker Activity (AID 2283053); settings: primary human foreskin fibroblasts; actives raise or lower the signal
Outline: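 Primary foreskin fibroblasts, human; 24 h compound exposure; IP-10 by ELISA; bidirectional fit vs DMSO.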

[14] = read-out: Urokinase-type plasminogen activator receptor (uPAR), PLAUR (gene 5329); test: BSK_CASM3C_uPAR: BioMAP Diversity Plus: CASM3C Assay for Urokinase-type plasminogen activator receptor (uPAR) Biomarker Activity (AID 2283054); settings: primary human coronary artery smooth muscle cells; actives raise or lower the signal;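 also: cell-surface uPAR protein level quantified by ELISA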
[15] = read-out: Vascular cell adhesion molecule 1 (VCAM1), VCAM1 (gene 7412); test: BSK_CASM3C_VCAM1: BioMAP Diversity Plus: CASM3C Assay for Vascular cell adhesion molecule 1 (VCAM1) Biomarker Activity (AID 2283055); settings: primary human coronary artery smooth muscle cells; actives raise or lower the signal;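 also: VCAM-1 protein level quantified by ELISA on the cells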
[16] = read-out: Collagen III, COL3A1 (gene 1281); test: BSK_hDFCGF_CollagenIII: BioMAP Diversity Plus: hDFCGF Assay for Collagen III Biomarker Activity (AID 2283056); settings: primary human foreskin fibroblasts; actives raise or lower the signal
Outline: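 Human foreskin primary fibroblasts were exposed to test chemicals for 24 h, after which collagen III was quantified by ELISA. Activity was fitted bidirectionally against DMSO as negative control and baseline.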

[17] = BSK_hDFCGF_Proliferation: Cell Proliferation Assessment in the BioMAP Diversity Plus: hDFCGF Assay (AID 2283059); settings: primary human foreskin fibroblasts;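 also: curves fitted for both rise and fall of signal versus DMSO baseline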
Outline: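 Steps: dose primary human dermal fibroblasts (foreskin); […] fix in 10% TCA; stain with 0.1% SRB; read 560 nm; fit gain or loss of signal against DMSO.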

[18] = read-out: Macrophage colony-stimulating factor (MCSF), CSF1 (gene 1435); test: BSK_hDFCGF_MCSF: BioMAP Diversity Plus: hDFCGF Assay for Macrophage colony-stimulating factor (MCSF) Biomarker Activity (AID 2283060); settings: primary human foreskin fibroblasts; actives raise or lower the signal
Outline: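 Human foreskin primary fibroblasts were treated with test chemical for 24 h, and M-CSF was then measured by ELISA. Data were fitted bidirectionally against DMSO as the negative control and activity baseline.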

[19] = read-out: Interleukin-8 (IL8), CXCL8 (gene 3576); test: BSK_hDFCGF_IL8: BioMAP Diversity Plus: hDFCGF Assay for Interleukin-8 (IL8) Biomarker Activity (AID 2283058); settings: primary human foreskin fibroblasts; actives raise or lower the signal
Outline: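 hDFCGF human dermal fibroblasts; 24 h chemical exposure; IL-8 by ELISA; bidirectional curve fit vs DMSO baseline; gain or loss of signal scored.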

Measured: AC50

CCCCC(CC)C(=O)O (centres undefined)
inactive: [1] | [2] | [3] | [4] | [5] | [6] | [7] | [8] | [9] | [10] | [11] | [12] | [13] | [14] | [15] | [16] | [17] | [18]

CN(Cc1cnc2nc(N)nc(N)c2n1)c1ccc(C(=O)N[C@@H](CCC(=O)O)C(=O)O)cc1
inactive: [1] | [2] | [3] | [4] | [5] | [6] | [7] | [8] | [9] | [10] | [11] | [12] | [13] | [14] | [15] | [16] | [17] | [18]
active: [18] 2.65 µM

OCCN1CN(CCO)CN(CCO)C1
inactive: [1] | [2] | [3] | [6] | [7] | [8] | [9] | [11] | [12] | [14] | [16]
active: [4] 5 µM | [5] 0.17 µM | [10] 20 µM | [13] 20 µM | [15] 32.8 µM | [17] 25.8 µM | [18] 20 µM

O=C(O)CCC(F)(F)C(F)(F)C(F)(F)C(F)(F)C(F)(F)C(F)(F)F
inactive: [1] | [2] | [3] | [4] | [5] | [6] | [7] | [8] | [9] | [10] | [11] | [12] | [13] | [14] | [15] | [16] | [17] | [18]

OCC(F)(F)C(F)(F)C(F)(F)C(F)(F)C(F)(F)C(F)(F)C(F)(F)C(F)(F)C(F)(F)C(F)(F)C(F)(F)F
active: [16] 58 nM and 74.1 nM
inactive: [1] | [2] | [3] | [4] | [5] | [6] | [7] | [8] | [9] | [10] | [11] | [12] | [13] | [14] | [15] | [19] | [17] | [18]

CN(C)CCOC(c1ccccc1)c1ccccc1
active: [13] 33.6 µM
inactive: [1] | [2] | [3] | [5] | [6] | [7] | [8] | [9] | [10] | [11] | [12] | [14] | [15] | [16] | [17]

O=C1OC2(c3ccccc31)c1cc(I)c(O)c(I)c1Oc1c2cc(I)c(O)c1I
inactive: [2] | [3] | [5] | [7] | [8] | [9] | [10] | [12] | [14] | [15]
active: [1] 5.58 µM | [4] 3.7 µM | [6] 6.12 µM | [11] 2.38 µM | [13] 16 µM | [16] 3.75 µM | [17] 15.2 µM | [18] 4.57 µM

O=P(O)(O)CCC(F)(F)C(F)(F)C(F)(F)C(F)(F)C(F)(F)C(F)(F)F
active: [17] 15.8 µM and 19.1 µM
inactive: [1] | [2] | [3] | [4] | [5] | [6] | [7] | [8] | [9] | [10] | [11] | [12] | [13] | [14] | [15] | [16] | [18]

COCN(COC)c1nc(N(COC)COC)nc(N(COC)COC)n1
inactive: [1] | [2] | [3] | [4] | [5] | [6] | [7] | [8] | [9] | [10] | [11] | [12] | [13] | [14] | [15] | [16] | [17] | [18]

Cc1ccc(C(=O)c2ccccc2)cc1
inactive: [1] | [4] | [5] | [6] | [7] | [8] | [9] | [10] | [11] | [12] | [14] | [15]
active: [2] 0.0224 µM | [3] 3.97 µM | [13] 33.1 µM | [16] 33.8 µM | [17] 32.4 µM | [18] 29.3 µM

O=C(O)CCC(F)(F)C(F)(F)C(F)(F)C(F)(F)C(F)(F)F
active: [18] 0.22 µM
inactive: [1] | [2] | [3] | [4] | [5] | [6] | [7] | [8] | [9] | [10] | [11] | [12] | [13] | [14] | [15] | [16] | [17] | [18]
